Assay results reported in PubChem BioAssay AID1159580 (chemical genetic matrix, 2015).
Hit rate of the full screen: of about 5,500 compounds, about 2,000 (36%) were called active. Inconclusive results (about 18%) are left out. Cut-off read from the data, not from the text of the source: active = normalized growth mostly below about 0.91 (no sharp cut-off); inconclusive = no clear call, values can overlap the other calls; inactive = mostly above about 0.92. The list shows a part of the results.

Experiment: chemical genetic growth profiling, strain panel (AID 1159580);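 note: tested at 20 µM; growth read once vehicle control cultures reached saturation at 30 °C; 1 = growth at the plate median or of vehicle wells; lower values mean less growth of the strain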
Conditions: S. cerevisiae deletion strains, growth OD

Measured: normalized growth

CN1C[C@H](CNC(=O)OCc2ccccc2)C[C@@H]2c3cccc4c3c(cn4C)C[C@H]21
inactive: locus YAL013W, strain DEP1, stronger effect = lower value 0.987 | locus YAL040C, strain CLN3, stronger effect = lower value 0.985 | locus YCL061C, strain MRC1 (second series), stronger effect = lower value 0.998 | locus YDR150W, strain NUM1, stronger effect = lower value 0.994 | locus YDR363W, strain ESC2, stronger effect = lower value 1.01 | locus YER002W, strain NOP16, stronger effect = lower value 1.04 | locus YJR075W, strain HOC1, stronger effect = lower value 0.969 | locus YNL153C, strain GIM3, stronger effect = lower value 0.904 | locus YNL175C, strain NOP13, stronger effect = lower value 1.01 | locus YNL197C, strain WHI3, stronger effect = lower value 0.994 | locus YNL224C, strain SQS1, stronger effect = lower value 1.04 | locus YOR083W, strain WHI5 (second series), stronger effect = lower value 0.969 | locus YPL055C, strain LGE1, stronger effect = lower value 1.02
